Results: the supplement of paper PMC10849652
Of roughly 8,800 targets only a part is listed; those with a hit were picked by preference. About 0.5% of all pairs of compound and target were hits. Unmarked numbers belong to inactive results.

Assays:
Assay in all cases: log2 fold change, soluble protein after heating vs DMSO (PISA); higher = thermal stabilisation; K562 lysate, 10 uM; active = over 0.2 and 3.5 SD of the protein, either way, in both replicates (recomputed)
ibrutinib = compound: C=CC(=O)N1CCC[C@@H](n2nc(-c3ccc(Oc4ccccc4)cc3)c3c(N)ncnc32)C1 [ibrutinib]
Procedure, shortened: (§1)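 To prepare the extract, K562 pellets were dounce-homogenised in PBS pH 7.4 with 1 mM MgCl2, giving crude material at 1 mg/mL protein. This was treated with 10 μM compound for 30 min, then heated in aliquots for 3 min over 48°C-58°C before pooling and addition of NP-40 to 0.5% at 4°C. Centrifugation at 21,000xg for 90 min left soluble protein in the supernatant, which TMTpro 16plex LC-MS/MS quantified with equalised channel sums. Results are log-two fold changes in thermal stability compared with solvent controls, from duplicates.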

[1] = compound: CC(=O)c1cnc2ccc(-c3cc(Cl)c(O)c(Cl)c3)nc2c1N[C@H]1CC[C@H](CN(C)C)CC1
Procedure, shortened: as §1

ralimetinib = compound: CC(C)(C)Cn1c(N)nc2ccc(-c3[nH]c(C(C)(C)C)nc3-c3ccc(F)cc3)nc21 [ralimetinib]
Procedure, shortened: as §1

[2] = compound: CC(C)(O)CC(=O)NCCn1ccc2ncnc(Nc3ccc(Oc4cccc(C(F)(F)F)c4)c(Cl)c3)c21
Procedure, shortened: as §1

[3] = compound: CC(C)C1=C2N=C(C=C(N2N=C1)NCC3=CC=CC=C3)NCCCCCCN
Procedure, shortened: as §1

[4] = compound: CC1=C(C(CC(=O)N1)C2=CC=C(C=C2)C(F)(F)F)C(=O)NC3=C(C=C4C(=C3)C=NN4)F
Procedure, shortened: as §1

[5] = compound: CC1=C(C2=C(C=C1)C(=O)C3=CC=CC=C3N2CCCN)C
Procedure, shortened: as §1

[6] = compound: CC1=C(C=C(C=C1)NC(=O)C2=CC(=CC=C2)C(C)(C)C#N)NC3=CC4=C(C=C3)N=CN(C4=O)C
Procedure, shortened: as §1

[7] = compound: CC1=C(C=C(C=C1)NC(=O)C2=CC(=CC=C2)N(C)C)NC(=O)C3=CC=C(C=C3)O
Procedure, shortened: as §1

[8] = compound: CC1=CC=C(C=C1)SC2=C3C=C(SC3=CN=C2)C(=O)N
Procedure, shortened: as §1

Chain of UniProt Q8WZA2 (Q8WZA2 whole entry, looked up): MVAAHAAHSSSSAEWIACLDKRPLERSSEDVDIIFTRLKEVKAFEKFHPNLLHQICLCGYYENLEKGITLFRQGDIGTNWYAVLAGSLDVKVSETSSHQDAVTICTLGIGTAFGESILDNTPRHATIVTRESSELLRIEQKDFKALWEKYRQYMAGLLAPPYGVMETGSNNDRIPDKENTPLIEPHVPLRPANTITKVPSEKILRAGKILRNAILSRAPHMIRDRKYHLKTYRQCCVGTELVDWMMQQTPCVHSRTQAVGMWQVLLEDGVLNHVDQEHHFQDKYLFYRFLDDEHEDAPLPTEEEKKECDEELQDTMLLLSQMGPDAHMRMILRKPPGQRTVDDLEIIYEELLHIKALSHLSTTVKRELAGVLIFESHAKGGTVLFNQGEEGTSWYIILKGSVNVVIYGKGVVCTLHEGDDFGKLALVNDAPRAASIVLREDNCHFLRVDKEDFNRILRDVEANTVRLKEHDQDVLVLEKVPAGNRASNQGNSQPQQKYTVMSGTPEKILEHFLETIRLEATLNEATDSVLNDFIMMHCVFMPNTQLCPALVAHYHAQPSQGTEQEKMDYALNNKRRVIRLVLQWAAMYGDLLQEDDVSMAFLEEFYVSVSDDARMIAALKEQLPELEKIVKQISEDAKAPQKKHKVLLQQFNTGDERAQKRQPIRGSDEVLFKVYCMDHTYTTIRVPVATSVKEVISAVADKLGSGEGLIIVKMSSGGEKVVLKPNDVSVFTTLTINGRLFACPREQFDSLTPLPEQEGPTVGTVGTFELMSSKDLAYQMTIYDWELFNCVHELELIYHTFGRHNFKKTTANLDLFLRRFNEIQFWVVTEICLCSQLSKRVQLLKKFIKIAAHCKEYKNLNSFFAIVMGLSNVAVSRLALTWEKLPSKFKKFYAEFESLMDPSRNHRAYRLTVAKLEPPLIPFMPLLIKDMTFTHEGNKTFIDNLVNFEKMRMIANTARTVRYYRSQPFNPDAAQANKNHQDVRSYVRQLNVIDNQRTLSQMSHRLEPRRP
Chain of UniProt Q9BRS2 (Q9BRS2 whole entry, looked up): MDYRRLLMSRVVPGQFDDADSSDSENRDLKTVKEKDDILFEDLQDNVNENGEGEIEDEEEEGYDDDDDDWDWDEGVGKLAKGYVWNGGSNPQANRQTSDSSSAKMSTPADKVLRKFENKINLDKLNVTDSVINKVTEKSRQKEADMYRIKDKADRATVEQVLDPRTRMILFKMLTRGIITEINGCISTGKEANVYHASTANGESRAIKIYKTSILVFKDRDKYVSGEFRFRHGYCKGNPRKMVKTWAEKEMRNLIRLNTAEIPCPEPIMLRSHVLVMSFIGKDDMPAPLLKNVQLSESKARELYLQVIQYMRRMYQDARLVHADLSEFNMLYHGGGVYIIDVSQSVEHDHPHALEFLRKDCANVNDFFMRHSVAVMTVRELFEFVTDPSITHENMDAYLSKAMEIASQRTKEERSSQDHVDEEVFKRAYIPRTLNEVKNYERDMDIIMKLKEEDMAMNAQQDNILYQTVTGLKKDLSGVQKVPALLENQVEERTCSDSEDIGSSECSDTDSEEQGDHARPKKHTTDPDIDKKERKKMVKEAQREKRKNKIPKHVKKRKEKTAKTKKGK
Chain of UniProt Q5TBB1 (Q5TBB1 whole entry, looked up): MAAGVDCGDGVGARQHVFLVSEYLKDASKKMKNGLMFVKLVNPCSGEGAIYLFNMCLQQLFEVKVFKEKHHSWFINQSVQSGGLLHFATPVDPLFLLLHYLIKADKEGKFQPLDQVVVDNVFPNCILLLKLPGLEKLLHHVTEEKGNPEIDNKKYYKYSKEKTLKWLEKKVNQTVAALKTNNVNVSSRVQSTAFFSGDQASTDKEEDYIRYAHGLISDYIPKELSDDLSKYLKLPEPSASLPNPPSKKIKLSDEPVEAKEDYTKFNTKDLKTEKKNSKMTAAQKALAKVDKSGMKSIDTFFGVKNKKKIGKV
Chain of UniProt Q7L0Q8 (Q7L0Q8 whole entry, looked up): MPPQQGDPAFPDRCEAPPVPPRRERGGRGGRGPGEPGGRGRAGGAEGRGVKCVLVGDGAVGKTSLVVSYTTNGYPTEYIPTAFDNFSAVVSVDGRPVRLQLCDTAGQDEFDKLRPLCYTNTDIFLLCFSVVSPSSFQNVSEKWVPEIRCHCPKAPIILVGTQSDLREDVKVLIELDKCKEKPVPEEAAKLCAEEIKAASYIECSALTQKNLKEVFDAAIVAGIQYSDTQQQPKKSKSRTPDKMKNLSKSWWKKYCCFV
Chain of UniProt Q9UPW6 (Q9UPW6 whole entry, looked up): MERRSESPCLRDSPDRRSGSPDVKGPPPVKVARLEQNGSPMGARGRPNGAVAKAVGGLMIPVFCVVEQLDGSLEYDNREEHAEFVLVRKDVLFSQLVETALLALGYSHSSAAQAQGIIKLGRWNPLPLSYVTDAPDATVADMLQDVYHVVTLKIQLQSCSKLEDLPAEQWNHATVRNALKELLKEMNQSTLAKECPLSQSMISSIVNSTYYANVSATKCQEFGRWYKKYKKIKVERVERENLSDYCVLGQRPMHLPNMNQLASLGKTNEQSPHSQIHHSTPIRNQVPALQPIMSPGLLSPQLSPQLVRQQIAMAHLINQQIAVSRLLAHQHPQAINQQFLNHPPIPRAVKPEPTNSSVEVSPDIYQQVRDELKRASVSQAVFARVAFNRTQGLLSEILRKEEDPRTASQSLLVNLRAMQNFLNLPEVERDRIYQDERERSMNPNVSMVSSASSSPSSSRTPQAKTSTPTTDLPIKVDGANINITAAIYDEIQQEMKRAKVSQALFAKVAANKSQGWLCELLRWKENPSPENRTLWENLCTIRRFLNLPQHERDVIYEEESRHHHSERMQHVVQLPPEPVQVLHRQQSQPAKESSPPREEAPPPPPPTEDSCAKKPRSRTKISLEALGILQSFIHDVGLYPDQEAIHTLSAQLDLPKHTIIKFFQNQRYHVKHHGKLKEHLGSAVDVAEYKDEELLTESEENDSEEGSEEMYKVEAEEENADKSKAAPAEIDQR
Chain of UniProt Q9BXT8 (Q9BXT8 whole entry, looked up): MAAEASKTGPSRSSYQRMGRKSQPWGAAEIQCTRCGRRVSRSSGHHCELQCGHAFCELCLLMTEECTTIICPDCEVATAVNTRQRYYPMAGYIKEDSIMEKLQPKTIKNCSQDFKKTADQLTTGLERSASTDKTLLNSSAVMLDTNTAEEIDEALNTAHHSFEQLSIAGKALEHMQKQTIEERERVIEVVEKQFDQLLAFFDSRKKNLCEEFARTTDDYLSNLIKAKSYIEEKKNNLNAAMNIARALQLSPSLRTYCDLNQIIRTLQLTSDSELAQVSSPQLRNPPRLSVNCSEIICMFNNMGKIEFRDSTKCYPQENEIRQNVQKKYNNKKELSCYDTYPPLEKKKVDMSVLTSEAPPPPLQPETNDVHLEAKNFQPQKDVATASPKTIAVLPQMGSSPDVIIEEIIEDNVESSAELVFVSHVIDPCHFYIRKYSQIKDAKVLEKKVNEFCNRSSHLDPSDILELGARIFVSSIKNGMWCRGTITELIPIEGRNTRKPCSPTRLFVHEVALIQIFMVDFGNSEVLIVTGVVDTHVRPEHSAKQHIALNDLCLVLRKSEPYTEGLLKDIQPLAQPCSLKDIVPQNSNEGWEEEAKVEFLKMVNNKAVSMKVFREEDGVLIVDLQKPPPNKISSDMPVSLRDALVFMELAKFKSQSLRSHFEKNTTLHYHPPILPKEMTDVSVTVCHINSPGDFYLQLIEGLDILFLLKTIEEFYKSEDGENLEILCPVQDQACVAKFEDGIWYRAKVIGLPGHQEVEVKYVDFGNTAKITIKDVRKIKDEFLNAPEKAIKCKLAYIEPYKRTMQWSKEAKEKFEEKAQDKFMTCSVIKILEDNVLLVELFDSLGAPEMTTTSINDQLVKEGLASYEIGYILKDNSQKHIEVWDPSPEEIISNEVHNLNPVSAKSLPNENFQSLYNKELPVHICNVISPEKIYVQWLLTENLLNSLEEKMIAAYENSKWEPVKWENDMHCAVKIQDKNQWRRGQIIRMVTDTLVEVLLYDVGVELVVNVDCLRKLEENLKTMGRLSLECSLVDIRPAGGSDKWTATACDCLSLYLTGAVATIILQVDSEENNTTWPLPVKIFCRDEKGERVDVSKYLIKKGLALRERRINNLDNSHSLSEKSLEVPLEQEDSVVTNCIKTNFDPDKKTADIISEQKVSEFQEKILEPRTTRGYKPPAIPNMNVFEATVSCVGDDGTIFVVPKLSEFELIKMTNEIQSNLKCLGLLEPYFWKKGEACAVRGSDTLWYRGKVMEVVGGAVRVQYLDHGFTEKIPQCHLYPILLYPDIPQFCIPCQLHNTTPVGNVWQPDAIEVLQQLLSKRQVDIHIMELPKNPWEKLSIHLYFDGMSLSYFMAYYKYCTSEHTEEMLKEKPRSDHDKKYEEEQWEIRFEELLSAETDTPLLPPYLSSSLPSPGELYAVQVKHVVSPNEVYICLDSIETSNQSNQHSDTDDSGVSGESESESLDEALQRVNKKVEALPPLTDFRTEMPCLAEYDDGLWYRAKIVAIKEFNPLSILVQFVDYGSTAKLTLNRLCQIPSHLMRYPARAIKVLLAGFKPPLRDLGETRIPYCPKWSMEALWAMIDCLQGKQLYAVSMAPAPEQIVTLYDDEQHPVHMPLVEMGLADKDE
Chain of UniProt Q9Y6D0 (Q9Y6D0 whole entry, looked up): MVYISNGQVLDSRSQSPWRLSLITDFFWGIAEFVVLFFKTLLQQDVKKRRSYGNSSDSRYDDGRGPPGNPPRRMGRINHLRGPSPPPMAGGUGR
Chain of UniProt Q02094 (Q02094 whole entry, looked up): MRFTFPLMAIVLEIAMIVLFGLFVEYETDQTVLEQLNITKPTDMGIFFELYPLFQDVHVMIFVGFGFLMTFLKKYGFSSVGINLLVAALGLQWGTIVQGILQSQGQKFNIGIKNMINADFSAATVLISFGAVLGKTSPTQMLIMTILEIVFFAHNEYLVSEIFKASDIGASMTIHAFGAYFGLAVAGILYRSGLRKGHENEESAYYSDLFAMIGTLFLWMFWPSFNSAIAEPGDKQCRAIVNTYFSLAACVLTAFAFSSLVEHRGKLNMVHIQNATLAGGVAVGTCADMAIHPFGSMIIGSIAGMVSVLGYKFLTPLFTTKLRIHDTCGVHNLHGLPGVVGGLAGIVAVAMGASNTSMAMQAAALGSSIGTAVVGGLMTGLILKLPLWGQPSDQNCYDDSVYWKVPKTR

Target	log2 fold change (ibrutinib)	log2 fold change [1]	log2 fold change (ralimetinib)	log2 fold change [2]	log2 fold change [3]	log2 fold change [4]	log2 fold change [5]	log2 fold change [6]	log2 fold change [7]	log2 fold change [8]
RPS9 (UniProt P46781)	-0.02	0.015	0.016	0.026	-0.007	-0.038	-0.095	-0.048	0.006	0.043
RXRB isoform 3 (UniProt P28702)	0.047	-0.037			0.106	0.026	-0.005	0.011		-0.109
RABL3 (UniProt Q5HYI8)	0.017	0.014	0.153	-0.05	-0.047	0.021	-0.043	0.003	-0.141	0.014
RPS6KA3 (UniProt P51812)	-0.04	0.56 (active)	-0.004	-0.032	-0.11	-0.043	-0.02	-0.061	0.006	-0.039
RHOA (UniProt P61586)	0.36	-0.041	0.014	0.094	0.031	0.003	0.093	-0.02	-0.022	-0.006
RAPGEF4 (UniProt Q8WZA2)	-0.026	-0.129	-0.001	-0.328	0.044		0.046	0.442	-0.004	-0.166
RNF17 (UniProt Q9BXT8)	-0.098	0.035	-0.044	-0.254	-0.023		0.077	-0.196	-0.044	-0.068
RABGGTB (UniProt P53611)	-0.017	-0.042	0.018	-0.052	0.015	-0.002	-0.006	-0.013	0.048	0.013
RIOK1 (UniProt Q9BRS2)	0.006	0.251	0.002	-0.003	-0.005	0.004	-0.009	0.015	-0.009	0.249
RNASEH2B (UniProt Q5TBB1)	-0.001	-0.032	0.026	0	0.031	-0.025	0.024	0.005	0.025	0.009
RETREG2 (UniProt Q8NC44)	0.011	0.009	0.071	-0.129	0.062	0.127		0.051	0.116	0.011
RHAG (UniProt Q02094)	0.004	-0.035	-0.001	-0.068	0.042	0.09	-0.056	0.08	0.008	-0.003
SCCPDH (UniProt Q8NBX0)	0.155	-0.042	0.083	0.112	0.122	-0.017	-0.068	0.055	-0.098	0.187
SEMA4G isoform 2 (UniProt Q9NTN9)					-0.013		-0.021	-0.137		
SEC16A isoform 3 (UniProt O15027)			-0.283	-0.122			-0.006		-0.023	
RHBDD1 (UniProt Q8TEB9)	-0.059	-0.518 (active)								0.038
SATB2 (UniProt Q9UPW6)		-0.005	0.037	-0.004	-0.029	-0.007	-0.023	-0.027	0.002	0.047
RNF24 isoform 2 (UniProt Q9Y225)	-0.051				0.33	-0.026		0.092		

Target	log2 fold change (ibrutinib)	log2 fold change [1]	log2 fold change (ralimetinib)	log2 fold change [2]	log2 fold change [3]	log2 fold change [4]	log2 fold change [5]	log2 fold change [6]	log2 fold change [7]	log2 fold change [8]
SEC16A isoform 2 (UniProt O15027)			-0.103	-0.062					0.167	
RUFY2 isoform 1 (UniProt Q8WXA3)	0.068		-0.031	0.005		-0.118		-0.101	-0.033	
RALGAPB isoform 3 (UniProt Q86X10)	0.106						-0.087			
RAB5IF isoform 5 (UniProt Q9BUV8)	-0.039	-0.029			-0.163	0.086	-0.165			0.073
SAP30 (UniProt O75446)	0.058	0.033				0.101	-0.007	0.016		0.006
QSER1, A0A3B3IRW6		-0.047	-0.014	-0.021	-0.009	-0.001	0.037	0.009	0.087	-0.087
RNF2 (UniProt Q99496)			-0.053	-0.01	0.017	0.009	-0.081	-0.048	0.024	
RDH11 (UniProt Q8TC12)		-0.021	0.005	-0.043	0.068	-0.013	-0.039	-0.037	-0.039	-0.111
S100A6 (UniProt P06703)		-0.082	0.117	0.152	-0.01		0.793 (active)	0.04	0.199	0.032
RNPC3 (UniProt Q96LT9)		0.017	0.02	-0.029	-0.122	-0.027	-0.015	-0.028	0.054	-0.003
RLIM (UniProt Q9NVW2)	0.014							0.465		
RHOU (UniProt Q7L0Q8)		-0.007	0.057	0.009	0.066	0.012	0.015	-0.003	0.019	0.045
RNASEH2B, A0A1B0GUE7		-0.017				-0.12				0.09
SERAC1 (UniProt Q96JX3)	0.066				-0.115	0.051	-0.193			
RFWD3 (UniProt Q6PCD5)	-0.001		0.039	-0.059	0.066	0.059	-0.06	0.087	-0.007	
RPS6KA5 (UniProt O75582)		0.173	-0.02	-0.055	-0.027	0.011	-0.04	-0.441 (active)	0.004	0.005
RFNG (UniProt Q9Y644)						0.023				
SELENOK (UniProt Q9Y6D0)	0.05	-0.134				0.092	-0.164			0.022
